BAZ2B block: qHTS Assay for Inhibitors of BAZ2B | Bromodomain adjacent to zinc finger domain protein 2B (Homo sapiens), Q9UIF8 | AlphaScreen BAZ2B-H3K14Ac peptide displacement | Potency, µM (top dose mostly 114 µM), usual class: inhibitors | 360,000 tested, 4.4% active | AID 504333, 2011; also: nearly all actives have a fitted effect of over 60% in size
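BAZ2B (50 nM) with biotin-H3(5-23)K14Ac peptide (50 nM) in PBS pH 7.4, 0.01% Tween-20, preformed 30 min, then compound 30 min at room temperature; top concentration 110uM. AlphaScreen streptavidin donor/nickel chelate acceptor beads (10 ug/mL final), 20 min dark, signal read.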
JMJD2A Tudor: qHTS Assay for Inhibitors of JMJD2A-Tudor Domain | Lysine-specific demethylase 4A (Homo sapiens), O75164 | AlphaScreen JMJD2A-Tudor / H3K4me3 peptide binding | Potency, µM (series often up to 114 µM), actives largely listed as inhibitors | 390,000 tested, 4.4% active; also: nearly all actives have a fitted effect of over 50% in size
Target sequence (O75164 whole entry, looked up, the tested form may be a part): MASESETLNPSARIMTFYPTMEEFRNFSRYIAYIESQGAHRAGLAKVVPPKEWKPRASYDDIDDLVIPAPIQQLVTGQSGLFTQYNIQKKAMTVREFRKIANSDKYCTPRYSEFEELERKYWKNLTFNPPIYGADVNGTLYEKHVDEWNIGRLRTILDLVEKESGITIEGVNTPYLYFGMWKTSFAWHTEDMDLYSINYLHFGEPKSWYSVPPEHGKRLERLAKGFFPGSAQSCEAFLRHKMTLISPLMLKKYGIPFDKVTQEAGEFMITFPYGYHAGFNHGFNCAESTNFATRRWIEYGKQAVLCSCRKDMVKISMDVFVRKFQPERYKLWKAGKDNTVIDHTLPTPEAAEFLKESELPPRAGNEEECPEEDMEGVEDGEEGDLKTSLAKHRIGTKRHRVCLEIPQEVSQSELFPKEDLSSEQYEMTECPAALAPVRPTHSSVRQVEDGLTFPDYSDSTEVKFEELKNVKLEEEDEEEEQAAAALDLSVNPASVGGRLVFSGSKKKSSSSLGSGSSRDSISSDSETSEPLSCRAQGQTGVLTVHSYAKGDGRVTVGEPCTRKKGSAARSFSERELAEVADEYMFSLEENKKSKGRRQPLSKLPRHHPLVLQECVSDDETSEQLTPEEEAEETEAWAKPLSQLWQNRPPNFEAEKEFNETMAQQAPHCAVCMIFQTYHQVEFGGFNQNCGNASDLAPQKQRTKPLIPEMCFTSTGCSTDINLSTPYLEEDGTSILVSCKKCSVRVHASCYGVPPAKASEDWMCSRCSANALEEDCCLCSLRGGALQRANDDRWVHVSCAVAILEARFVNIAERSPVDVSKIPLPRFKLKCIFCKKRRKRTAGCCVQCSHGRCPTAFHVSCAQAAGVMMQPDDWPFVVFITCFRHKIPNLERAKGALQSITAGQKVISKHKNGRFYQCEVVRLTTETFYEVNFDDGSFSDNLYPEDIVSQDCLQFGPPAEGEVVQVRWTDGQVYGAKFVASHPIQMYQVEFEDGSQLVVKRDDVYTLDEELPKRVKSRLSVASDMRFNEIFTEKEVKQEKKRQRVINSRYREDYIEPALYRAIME
G9a inh: qHTS Assay for Inhibitors of Histone Lysine Methyltransferase G9a; Potency, µM (top dose mostly 102 µM), usual class: inhibitors; G9a H3K9 monomethylation, AlphaScreen, 2 h; AID 504332, 2011; 350,000 tested, 8.8% active; also: nearly all actives have a fitted effect of over 75% in size
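G9a (20 nM) preincubated 15 min RT with compounds, then 500 nM biotinylated H3K9 peptide and 20 uM SAM added; 2 h RT reaction. Monomethyl-H3K9 product detected by AlphaScreen with anti-H3K9me1 antibody, streptavidin donor and anti-rabbit IgG acceptor beads.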
PLK1 PBD inh: qHTS for Inhibitors of PLK1-PDB (polo-like kinase 1 - polo-box domain): Primary Screen | Plk1 PBD binding of FITC phosphopeptide, fluorescence polarization | Potency, µM, usual class: inhibitors | 360,000 tested, 2.8% active; also: series mostly up to about 57 µM; nearly all actives have a fitted effect of over 65% in size
HP1b binding inh: HTS for Inhibitors of HP1-beta Chromodomain Interactions with Methylated Histone Tails; AlphaScreen HP1-beta / biotin-H3K9me3 peptide binding; Potency, µM (doses to about 114 µM), most hits filed as inhibitors; 390,000 tested, 0.56% active; also: nearly all actives have a fitted effect of over 70% in size
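Compound inhibition of the preformed complex between 50 nM HP1-beta and 50 nM biotinylated H3K9me3 peptide was read by AlphaScreen. Buffer was PBS pH 7.4 with 0.01% Tween-20. Incubations ran 30 min at room temperature, with 10 ug/mL donor/acceptor beads.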
Sfp inh: qHTS Assay for Inhibitors of Bacillus subtilis Sfp phosphopantetheinyl transferase (PPTase); 4'-phosphopantetheinyl transferase ffp (Bacillus subtilis), Q9F4F7; Biochemical Sfp PPTase activity, qHTS; Potency, µM, most hits filed as inhibitors; 310,000 tested, 3.5% active; AID 1490, 2009;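 also: the enzyme is Sfp with the accession as filed and its product quenches rhodamine fluorescence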
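Fluorescence-quenching assay with 15 nM Sfp, 5 uM rhodamine-CoA and 12.5 uM BHQ-2-labelled ybbR peptide in pH 7.6 Hepes/MgCl2 buffer. Enzyme was pre-incubated with compound for 15 min at room temperature. Rate was taken from the 30-min fluorescence change (525/598 nm).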
Hits are given with their value; – = inactive; ? = inconclusive; · = no result given; ! = not confirmed by another sample; [ ] = another dose, or the depositor's remark. This is a sample that favours compounds with a hit; in the whole collection about 12% have one here. Calls follow the shape of the dose curve; as a rule, active = well fitted curve in the direction sought with a large enough effect; inconclusive = small, poorly fitted or top-dose-only effect, or another doubt; inactive = no such curve, though single readings can be large; an effect the other way counts as inactive or inconclusive.

SMILES	BAZ2B block	JMJD2A Tudor	G9a inh	PLK1 PBD inh	HP1b binding inh	Sfp inh
CCn1c(SCC(=O)N/N=C(\C)c2ccncc2)nnc1-c1ccc(C)cc1	–	–	50µM	–	–	–
CCc1ccc(OCC(=O)NC(=S)Nc2ccc(F)cc2)c(Br)c1	–	–	–	–	–	–
COc1ccc(C)c2sc(NNC(=O)COc3ccccc3)nc12	–	·	?	·	·	56µM
COc1cc(/C=N/Nc2ccccn2)cc(OC)c1O	–	–	28µM	–	–	35µM
COC(=O)C(C)n1cnc2c(nnn2-c2ccccc2)c1=O (stereo not given)	–	–	89µM	–	–	–
O=C(OCC(=O)c1c[nH]c2ccccc12)c1ccc([N+](=O)[O-])s1	?	?	45µM	–	?	–
CCC1=NN2C(=N)/C(=C\c3ccc(OCCOc4ccccc4)c(OC)c3)C(=O)N=C2S1	–	·	–	·	·	–
O=C(NC(=S)Nc1ccc(N2CCOCC2)cc1)c1ccc2c(c1)OCCO2	?	20µM	10µM	8.44µM	–	–
Cc1csc(=Nc2cccnc2)n1CC1CCCCC1	45µM	–	?	–	–	–
C[C@H](N)c1nnc(SCc2c(Cl)cccc2Cl)o1	?	–	?	–	–	?
CC(C)C[C@@H](CC(=O)N[C@@H](CCC(=O)O)CC(=O)O)NC(=O)[C@@H]1CCCC[C@H]1NC(=O)C[C@@H](NC(=O)C[C@H](Cc1ccccc1)NC(=O)[C@@H]1CNCC[C@H]1N)C(C)C	·	·	·	·	·	–
CC(C)(C)c1ccc(S(=O)(=O)N2CCN(Cc3noc(CCC(=O)N4CCCCC4)n3)CC2)cc1	–	–	?	·	–	·
O=C(O)CCc1ccc(-c2ccc(Cl)cc2)n1CC(=O)O	–	?	45µM	–	–	–
COc1ccc(-n2c(NC(=O)c3ccco3)c(C#N)c3nc4ccccc4nc32)cc1	–	–	–	?	–	35.5µM
C[C@H](NC(=O)[C@@H](N)Cc1ccc(O)cc1)C(=O)NCC(=O)N[C@H]1CSSC[C@@H](C(=O)O)NC(=O)[C@H](CO)NC(=O)[C@H]([C@@H](C)O)NC(=O)[C@H](Cc2ccccc2)NC(=O)[C@H]([C@@H](C)O)NC(=O)[C@H](CCCCN)NC(=O)[C@H](Cc2c[nH]c3ccccc23)NC(=O)[C@H](Cc2ccccc2)NC(=O)[C@H](Cc2ccccc2)NC(=O)[C@H](CC(N)=O)NC(=O)[C@H](CCCCN)NC1=O	·	·	·	·	·	–
O=C(N/N=C/c1ccccc1O)C(=O)N1CCCCCC1	79µM	?	–	–	–	–
COc1ccc(CN(C(=O)/C=C/c2ccco2)C2CCS(=O)(=O)C2)cc1OC (stereo not given)	?	–	40µM	–	–	50µM
Cc1cc2c(s1)c1cnn(Cc3ccc(F)cc3Cl)c(=O)c1n2C	·	–	·	·	·	·
Cc1cccc(-c2ocnc2C(=O)Nc2ccccc2NC(=O)c2ccccn2)c1	–	–	–	–	–	45µM
O=S(=O)(c1ccc(OCc2nc3ccccc3s2)c(Cl)c1)N1CCOCC1	–	–[11.4 µM]	50.1µM	–	–	–
COc1ccc(Br)cc1CN1C(=O)NC2(CCCCCC2)C1=O	–	–	–	–	–	–
CNc1nc(C#N)nc(Nc2ccccc2)n1	·	–	·	·	·	·
Cn1c(CCn2ccccc2=O)nc2cc(NC(=O)COc3ccccc3)ccc21	–	–	–	–	–	–
O=C(CCS(=O)(=O)c1ccccc1)N(CCCN1CCOCC1)c1nc2ccccc2s1	–	–	40µM	?	–	·
N#CC1=C(SCC(=O)Nc2ccc(C(=O)O)cc2)NC(=O)CC1c1ccco1 (stereo not given)	–	–	·	–	–	32µM
SMILES	BAZ2B block	JMJD2A Tudor	G9a inh	PLK1 PBD inh	HP1b binding inh	Sfp inh
Cc1nc(N)sc1C(=O)N1N=N1	–	?	8.9µM	?	–	–
CCOC(=O)C1=NOC2C3CC(C12)C1C(=O)N(CCc2ccc(OC)c(OC)c2)C(=O)C31 (stereo not given)	?	35.5µM	·	26.7µM	?	–
COc1ccc(C(=O)NC(=S)NNC(=O)c2ccc(NC(C)=O)cc2)cc1Br	–	–	39.8µM	–	–	–
CCCCC1=CC2=CC(=O)C(C)(OC(=O)c3cnc4ccccc4n3)C(=O)C2=CO1 (stereo not given)	79.4µM	·	?	·	·	79.4µM!
CCc1nn(C(C)C(=O)NCc2cccc(OC)c2)c(=O)c2cc3occc3n12 (stereo not given)	–	–	–	–	–	–
CCOc1ccc(C(=O)NNC(=O)CCNC(=O)c2ccco2)cc1OC	–	–	–	–	–	·
CC(C)N1CCc2c(sc(NC(=O)c3ccc(S(=O)(=O)N4CCc5ccccc54)cc3)c2C(N)=O)C1	?	?	17.8µM	–	–	–
O=C(Nc1ccc2c(c1)CCC2)c1cnc(Cl)c(Cl)c1	–	–	–	21.2µM	–	–
N#Cc1sc2nc(-c3ccccc3)cc(-c3ccco3)c2c1N	?	56µM	8.9µM	?	–	79µM
O=C(N/N=C/c1ccc2c(c1)OCO2)c1sc2cc(Cl)ccc2c1Cl	?	89µM	–	–	–	–
CC1CCN(Cc2nnnn2CCCC(=O)N(C)C(C)c2ccccn2)CC1 (stereo not given)	–	–	?	–	–	–
O=C(NCCc1ccccc1)c1ccc2nc(N3CCOCC3)sc2c1	–	–	·	–	–	–
Oc1ccccc1C=NNC(=S)Nc1ccc(F)cc1	·	56µM	·	–	–	·
Cc1ccc(S(=O)(=O)O/N=C2/CCCc3occc32)cc1	–	?	50µM	–	–	–
O=C(O)c1ccccc1C(=O)Nc1cccc([N+](=O)[O-])c1	–	–	–	–	–	–
O=C(Cc1ccc([N+](=O)[O-])cc1)c1c(O)cc(O)cc1O	–	–	50µM	–	–	–
COc1ccc(C(=O)NCCn2cc(SCC(=O)NCC3CCCO3)c3ccccc32)cc1 (stereo not given)	–	–	·	–	–	–
Cc1noc(NS(=O)(=O)c2ccc(NS(=O)(=O)c3ccc(C(C)(C)C)cc3)cc2)c1C	·	·	·	–	·	·
CCCCc1ccc(S(=O)(=O)Nc2nnc(C)s2)cc1	–	–	·	–	–	–
NC(=O)c1ccc(-n2nnnc2Oc2ccccc2)cc1	–	?	–[12.7 µM]	23.8µM	–	–
COC(=O)c1ccc(C2NC(=O)c3c(sc(C)c3C)N2)cc1 (stereo not given)	–	–	5.6µM	27µM	–	16µM
COCCn1c(SCc2cc(=O)n3ccsc3n2)nnc1-c1ccncc1	–	39.8µM	–	23.8µM	–	–
COCCNC(=O)CN1CCN(C(c2ccccc2)c2ccccc2)CC1	?	8.9µM	14µM	–	?	?
Cc1ccc(OCc2cc(C(=O)N3CCc4[nH]cnc4C3c3ccccn3)no2)cc1C (stereo not given)	?	?	71µM	–	–	–
CN(C)CCCN1C(=O)C(O)=C(C(=O)c2cccs2)C1c1cccc([N+](=O)[O-])c1 (stereo not given)	–	·	–	·	·	–
CCc1ccc(C(=O)NC(Cc2c[nH]c3ccccc23)C(=O)OCC(=O)c2ccc(Br)cc2)cc1 (stereo not given)	–	–	–	·	–	·

Screens as filed in PubChem BioAssay.
